PubChem BioAssay AID540276 (National Center for Advancing Translational Sciences (NCATS), 2011)
Out of some 300,000 compounds screened, about 5,400 (1.8%) were called active. Where a call stands in place of a potency, no number is given. Another 28% or so got no clear call; they are omitted. Calls follow the shape of the full dose curve; tested in HEK293 cells. Only a selection was taken, and actives are over-represented in it overall.

Experiment: qHTS for inhibitors of binding or entry into cells for Marburg Virus
Settings: Marburg virus pseudotyped entry inhibition, cell reporter; series mostly up to 37.8 µM
Potency is read from the fitted curve at half-maximal effect.

Question: Which Potency does the source give for `CC(=O)N1CCOc2ccc(S(=O)(=O)N3CCC(C(=O)Nc4ccccc4F)CC3)cc21` here?
Answer: inactive

Question: With `C=C(C)C(=O)Nc1cccc(C(C)=O)c1` as the molecule, how does the Potency read?
Answer: inactive

Question: Which Potency does the source give for `COc1cccc(NC(=O)C[C@H]2SC(=Nc3ccccc3)NC2=O)c1` here?
Answer: inactive

Question: Which Potency does the source give for `Cc1ccc(Nc2nc(-c3ccc(O)cc3O)cs2)nc1` here?
Answer: 4.47 µM (active)

Question: Which Potency does the source give for `CCc1ccc(N(C(=O)c2csnn2)C(C(=O)NC2CCCCC2)c2cccnc2)cc1` (stereo not given) here?
Answer: inactive

Question: With `Oc1ccc2ccccc2c1C=Nc1ccccc1` as the molecule, how does the Potency read?
Answer: inactive

Question: For `CN(CC(=O)NCCc1ccc(S(N)(=O)=O)cc1)CC(=O)Nc1ccc(F)c(F)c1F`, which Potency is on record?
Answer: inactive

Question: With `COc1ccc2[nH]c3nc(SCC(=O)NC4CC4)nnc3c2c1` as the molecule, how does the Potency read?
Answer: inactive

Question: With `CC(=O)c1cccc(-c2ccc(CN3C(CC(C)C)C(=O)N(Cc4cn(CC5CCCCC5)nn4)CCS3(=O)=O)cc2)c1` (stereo not given) as the molecule, how does the Potency read?
Answer: inactive

Question: Which Potency does the source give for `CCOC(=O)c1ccc(N2C(=O)c3n[nH]c(C)c3C2c2ccc(O)c(OC)c2)cc1` (stereo not given) here?
Answer: inactive

Question: Which Potency does the source give for `O=C(N/N=C/c1ccc(O)c2ccccc12)c1cccnc1` here?
Answer: inactive

Question: With `CCN1CCN(Cc2c(O)ccc3oc(C)c(C(=O)Nc4ccc(C)cc4C)c23)CC1` as the molecule, how does the Potency read?
Answer: inactive

Question: Which Potency does the source give for `COCCCNCCOCCOc1ccc(Cl)cc1Br` here?
Answer: 11.6 µM (active)

Question: For `CCN1CCN(C(=O)c2ccc(CN(c3ccc(C)c(C)c3)S(C)(=O)=O)cc2)CC1`, which Potency is on record?
Answer: inactive

Question: For `Cc1ccc2occ(/C=N/NC(=O)c3ccccc3C)c(=O)c2c1`, which Potency is on record?
Answer: inactive

Question: Which Potency does the source give for `Cc1noc(C)c1COC(=O)c1cc2ccccc2cc1O` here?
Answer: inactive

Question: Which Potency does the source give for `N=c1oc2ccccc2cc1C(=O)NCc1ccccc1` here?
Answer: inactive

Question: Which Potency does the source give for `Cc1ccc(NC(=S)NCCc2ccc(Cl)cc2)c(C)c1` here?
Answer: inactive

Question: For `O=C1CCc2cc(S(=O)(=O)Nc3ccc(C(F)(F)F)cc3)cc3c2N1CC3`, which Potency is on record?
Answer: inactive

Question: For `COc1cccc(-c2nc3cc(C)ccc3o2)c1`, which Potency is on record?
Answer: 6.31 µM (active)

Question: Which Potency does the source give for `O=C1NC(c2ccccc2)Cc2ccncc21` (stereo not given) here?
Answer: inactive

Question: With `Cc1ccc2nc(SCC(=O)NC3CCCC3)[nH]c2c1` as the molecule, how does the Potency read?
Answer: inactive

Question: Which Potency does the source give for `Cc1ccc(-c2cc(C(=O)N/N=C/C=C/c3ccco3)c3ccccc3n2)cc1C` here?
Answer: 2.51 µM (active)

Question: Which Potency does the source give for `COc1ccc(/C=C/C(=O)Nc2ccc(C34CC5CC(CC(O)(C5)C3)C4)cc2)cc1OC` here?
Answer: 6.51 µM (active)

Question: For `O=C(NC1=CC(=O)c2ccccc2C1=O)c1ccccc1`, which Potency is on record?
Answer: 10 µM (active)

Question: With `Cc1c(C(=O)NCCN2CCOCC2)sc2nc(-c3ccc(F)cc3)cn12` as the molecule, how does the Potency read?
Answer: inactive

Question: For `COc1ccc(C(=O)NC2CC2)cc1OC1CCN(Cc2cnn(C)c2)CC1`, which Potency is on record?
Answer: inactive

Question: With `O=C(c1ccco1)N1CCN(C(=S)Nc2cc(F)cc(F)c2)CC1` as the molecule, how does the Potency read?
Answer: inactive

Question: For `CCOC(=O)c1ccc(N2C(=O)c3n[nH]c(-c4ccco4)c3C2c2ccc(O)cc2)cc1` (stereo not given), which Potency is on record?
Answer: 11.2 µM (active)

Question: For `Clc1ccc2c(c1)C1=C(C(c3ccncc3)O2)C(c2ccc(Br)cc2)n2ncnc2N1` (stereo not given), which Potency is on record?
Answer: 11.6 µM (active)

Question: Which Potency does the source give for `COc1ccc(/C=C/C(=O)OCC(=O)NC2CCCCCC2)cc1OC` here?
Answer: inactive

Question: Which Potency does the source give for `O=C(CSc1nc2ccccc2c(=O)n1CCCO)N1CCc2ccccc21` here?
Answer: inactive

Question: With `COCCNCCOCCOc1cccc(OC)c1` as the molecule, how does the Potency read?
Answer: inactive

Question: Which Potency does the source give for `COc1ccccc1C(=O)N(C1=NC(C)CS1)c1ccc(Cl)cc1` (stereo not given) here?
Answer: inactive

Question: For `CCOc1cc(CNCc2ccccn2)ccc1OCC(=O)NC(C)(C)C`, which Potency is on record?
Answer: 7.08 µM (active)

Question: For `COc1ccc(-c2nc3cc([N+](=O)[O-])ccc3o2)cc1OC`, which Potency is on record?
Answer: inactive

Question: With `COc1cccc2sc(NNC(=O)c3nc4ccccc4s3)nc12` as the molecule, how does the Potency read?
Answer: inactive

Question: With `CC1(C)CC2CC(C)(CN2c2ncnc3ccc(Br)cc23)C1` (stereo not given) as the molecule, how does the Potency read?
Answer: 6.31 µM (active)

Question: With `CCOc1ccc(C(=O)Nc2c3c(nn2-c2ccccc2)CS(=O)(=O)C3)cc1` as the molecule, how does the Potency read?
Answer: inactive

Question: Which Potency does the source give for `Cc1ccc(OCC(=O)N/N=C\c2ccco2)c(C)c1` here?
Answer: inactive

Question: For `CSCCC(NC(=O)c1ccccc1)C(=O)N1CCN(Cc2ccc(Cl)cc2)CC1` (stereo not given), which Potency is on record?
Answer: 11.2 µM (active)

Question: For `COc1ccc(-n2c(C)nc3c(cnn3-c3ccc(F)cc3)c2=O)cc1`, which Potency is on record?
Answer: inactive

Question: Which Potency does the source give for `C/C(=N/OC(=O)c1ccc(Br)cc1)c1ccc(C)cc1` here?
Answer: inactive

Question: With `Cc1nn2c3cc(N4CCOCC4)ccc3nc2c2ccccc12` as the molecule, how does the Potency read?
Answer: inactive

Question: Which Potency does the source give for `Cc1cccc(OCC(=O)Nc2ccc(C(=O)O)cc2NC(=O)COc2cccc(C)c2)c1` here?
Answer: inactive

Question: For `CCc1cccc(C)c1NC(=S)N(CCCN1CCN(C)CC1)Cc1cccs1`, which Potency is on record?
Answer: 10 µM (active)

Question: Which Potency does the source give for `COc1ccccc1C(=O)OCC(=O)Nc1cccc(S(=O)(=O)NC2=NCCCCC2)c1` here?
Answer: inactive

Question: With `Cc1cccc(NC(=O)/C=C/c2ccc3c(c2)OCO3)n1` as the molecule, how does the Potency read?
Answer: 6.51 µM (active)

Question: For `O=C(COC(=O)c1ccc(F)cc1)Nc1nc2ccc([N+](=O)[O-])cc2s1`, which Potency is on record?
Answer: inactive

Question: Which Potency does the source give for `Cc1ccc(OCc2nnc(SC3CCc4ccccc4C3=O)n2C)cc1` (stereo not given) here?
Answer: inactive

Question: Which Potency does the source give for `Cc1cccc2[nH]c(CN(C)C(=O)C3CCC(=O)N(CCc4ccccc4)C3)nc12` (stereo not given) here?
Answer: inactive

Question: For `CC(C)=CCCC(C)=CCN1C(=O)[C@]2(OCCC=C[C@H]2C)c2ccccc21`, which Potency is on record?
Answer: inactive

Question: With `CCOC(=O)N1CCN(C(=O)C2CCCN(c3ncnc4c3sc3cccc(F)c34)C2)CC1` (stereo not given) as the molecule, how does the Potency read?
Answer: inactive

Question: For `COc1ccc(CCN(C)CCN2C(=O)c3ccccc3C2=O)cc1OC`, which Potency is on record?
Answer: inactive

Question: For `COc1ccc(NC(=O)NC(C)c2c(-n3cccc3)sc(C)c2C)cc1OC` (stereo not given), which Potency is on record?
Answer: inactive

Question: With `CCc1ccccc1N(CC(=O)NCC1CCCO1)C(=O)CCC(=O)Nc1nccs1` (stereo not given) as the molecule, how does the Potency read?
Answer: inactive

Question: With `O=C1CC2(CCCC2)C(=O)N1CN1CCN(S(=O)(=O)c2ccc(F)cc2F)CC1` as the molecule, how does the Potency read?
Answer: inactive

Question: With `Cc1cccc(C)c1Nc1nnc(SCC(=O)Nc2sccc2C#N)s1` as the molecule, how does the Potency read?
Answer: inactive

Question: With `COc1ccc([C@H]2C(C#N)=C(N)Oc3n[nH]c(C)c32)cc1CSc1ccccn1` as the molecule, how does the Potency read?
Answer: inactive

Question: With `Cc1cc([N+](=O)[O-])c(=O)[nH]c1C` as the molecule, how does the Potency read?
Answer: inactive

Question: With `COc1ccc(CCn2nnnc2C(c2ccccc2)N2CCN(C)CC2)cc1OC` (stereo not given) as the molecule, how does the Potency read?
Answer: inactive

Question: With `c1c2c(cc3sc(N4CCCCC4)nc13)OCCO2` as the molecule, how does the Potency read?
Answer: 0.562 µM (active)

Question: For `O=C(NNS(=O)(=O)c1ccc([N+](=O)[O-])cc1)C1CCCCC1`, which Potency is on record?
Answer: inactive

Question: For `COc1cccc(CNS(=O)(=O)c2ccc3c(c2)CC(C)N3C(C)=O)c1` (stereo not given), which Potency is on record?
Answer: inactive

Question: With `O=C(c1cc2cc(Br)cc(Br)c2oc1=O)N1CCOCC1` as the molecule, how does the Potency read?
Answer: inactive

Question: With `Cc1ccc(C)c(NC(=O)COC(=O)c2nn(C)c(=O)c3ccccc23)c1` as the molecule, how does the Potency read?
Answer: inactive

Question: For `O=C(O)c1cc2c(cc1NC(=O)c1c(F)cccc1Cl)OCCCO2`, which Potency is on record?
Answer: inactive

Question: Which Potency does the source give for `CN(C)C(=O)c1ccc(NC(=O)c2ccccc2-c2ccccc2)cc1` here?
Answer: inactive

Question: For `CCCC(CNC(=O)COC(=O)C1=NNC(=O)CC1)c1ccc(Cl)cc1Cl` (stereo not given), which Potency is on record?
Answer: inactive

Question: With `O=C(Nc1cnn(Cc2ccc(Cl)cc2)c1)C1CCCC1` as the molecule, how does the Potency read?
Answer: inactive

Question: With `CC(=O)Nc1ccc(S(=O)(=O)Nc2ccc(N3CCOCC3)c(F)c2)cc1` as the molecule, how does the Potency read?
Answer: inactive

Question: For `CCCCCN(C(=O)CCC(=O)OCC(=O)NC1CCC(C)CC1)c1c(N)n(CCCC)c(=O)[nH]c1=O` (stereo not given), which Potency is on record?
Answer: inactive

Question: Which Potency does the source give for `O=C1C2C3C=CC(C3)C2C(=O)N1c1ncc([N+](=O)[O-])s1` (stereo not given) here?
Answer: inactive

Question: For `COCCNC(=O)COc1ccc(N(C)S(=O)(=O)c2ccc3ccccc3c2)cc1`, which Potency is on record?
Answer: inactive

Question: Which Potency does the source give for `CN(Cc1ccccc1)C(=O)C1CCCN(c2ncnc3c2nc2n3CCCCC2)C1` (stereo not given) here?
Answer: inactive

Question: With `CCC(C)(NC(=O)c1ccccn1)C(=O)NC1CCCCC1` (stereo not given) as the molecule, how does the Potency read?
Answer: inactive

Question: With `Cc1nn(-c2ccc(F)cc2)c(Cl)c1/C=C(/CCC(=O)O)c1nc2ccccc2s1` as the molecule, how does the Potency read?
Answer: inactive

Question: Which Potency does the source give for `Cn1c(Cc2cccc3ccccc23)nnc1SCC(=O)N1CCN(c2cccc(Cl)c2)CC1` here?
Answer: 12.6 µM (active)

Question: With `Cc1ccc(NC(=O)C(C)OC(=O)C2CC3CCCC(C2)C3=O)cc1S(=O)(=O)N1CCOCC1` (stereo not given) as the molecule, how does the Potency read?
Answer: inactive

Question: For `Cc1ccc(S(=O)(=O)N(C)C2(C)CCS(=O)(=O)C2)cc1` (stereo not given), which Potency is on record?
Answer: inactive
